This is an account of results in PubChem BioAssay (NCATS).

Results filed as inconclusive are left out. Active and inactive are the calls of the source. Unless noted, the call rests on the fitted dose curve; in most records, active means well fitted curve in the direction sought with a large enough effect; inconclusive means small, poorly fitted or top-dose-only effect, or another doubt; inactive means no such curve, though single readings can be large; an effect the other way counts as inactive or inconclusive.

Assay [1] relates to Zika virus NS2B-NS3 protease. In words: Primary screen GU AMC qHTS for Zika virus inhibitors (AID 1347154).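 Further: 0% = no-inhibitor control and -100% = no-enzyme control; nearly all actives have a fitted effect of over 70% in size.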 Summed up: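 Unlinked Zika NS2B hydrophilic domain/NS3 protease domain noncovalent complex (25 nM final) in 10 mM Tris-HCl pH 8.0, 0.01% Tween 20, with AMC peptide substrate. Fluorescence (ex 340, em 450 nm) change over 15 min, room temperature; percent inhibition fitted to 4-parameter Hill equation.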
A general note: Quantitative high-throughput screening tests each substance at several concentrations.

Assay [2] can be described thus: Primary qHTS for small molecule stabilizers of the endoplasmic reticulum resident proteome: Secreted ER Calcium Modulated Protein (SERCaMP) assay (AID 1508630). Further: on the % scale 0 is the no-effect control and ±100 the full control effect. Summed up: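 GLuc-SERCaMP-expressing SH-SY5Y cells, pretreated 16 h with compound, are challenged with thapsigargin to empty ER calcium stores; after 4 h, coelenterazine is added directly to the medium and luminescence is imaged.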

Assay [3] in a line: NCATS anti-infectives library activity on HEK293 viability as a counter-qHTS vs the C. elegans viability qHTS (AID 1745854).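 Further: HEK293 cells exposed to compounds for 24 hr before the viability read; on the % scale 0 is the no-effect control and ±100 the full control effect.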 Summed up:
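Compounds were acoustically plated (several concentrations, 1:5, final up to 41.7 uM), then 1500 HEK293 cells added per well and incubated 24 hr at 37C, 5% CO2. CellTiter-Glo was added and luminescence read after 10 min.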

Assay [4] in a line: NCATS anti-infectives library activity on the primary C. elegans qHTS viability assay (AID 1745855; calls by dose curve; further: potency means the concentration at half of the fitted maximal effect). Summed up: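 Viability read-out is GFP fluorescence of PE254-GFP-FLuc C. elegans, measured by laser cytometry (488 nm) at day 0, 3 and 7. Ten L1 worms per well were incubated 7 days at 21 °C with compounds and bacterial capsules in S medium.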
In assay [5] the target is Cytochrome P450 3A4 (Homo sapiens) (UniProt P08684). In words: qHTS Assay for Inhibitors and Substrates of Cytochrome P450 3A4 (AID 884). Further: series mostly up to about 57 µM; on the % scale 0 is the no-effect control and ±100 the full control effect; nearly all actives have a fitted effect of over 50% in size. The essentials:
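20 nM human CYP3A4 with 25 uM Luciferin-PPXE (at KM) in 200 mM KPO4, preincubated 10 min with compound; NADPH regeneration started a 60 min RT reaction. Luciferin detected by luminescence, normalized to 57 uM ketoconazole as full inhibition.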

The target is the same in assay [6]. Kind of assay: qHTS Assay for Activators of Cytochrome P450 3A4 (AID 885). Further: nearly all actives have a fitted effect of over 65% in size. Summed up:
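20nM CYP3A4 + 25uM Luciferin-PPXE (=KM), 200mM KPO4; cpd 10 min RT; NADPH regen, 60 min RT; stop w/ detection buffer, 20 min; luminescence. Normalized to 57 uM ketoconazole.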

Assay [7] in a line: Confirmation and Secondary Assay for Modulators of Hemoglobin Beta Chain Splicing at IVS2 654 locus (AID 910).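 Further: per-well total GFP intensity by laser scanning cytometry after 2-day treatment; % of control where 0% means no effect.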 Summed up:
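HeLa cells stably carrying EGFP interrupted by mutant beta-globin IVS2-654 intron (CMV-driven) were treated with compound for 2 days at 37C; corrected splicing was scored as total peak GFP intensity per well (488 nm excitation, 500-520 nm emission).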

Assay [8] is described as follows: Confirmation and Secondary Assay for Modulators of Hemoglobin Beta Chain Splicing at IVS2 705 locus (AID 930).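 Further: HeLa cells stably expressing the EGFP-705 splicing reporter; GFP fluorescence per well restored by corrected splicing of the IVS2-705 intron in EGFP; series mostly up to about 46 µM; % of control where 0% means no effect.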 Summed up:
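Secondary splice-site specificity test uses HeLa expressing CMV-driven EGFP interrupted by IVS2-705; cells were treated 2 days at 37C with 500 nM antisense PNA as positive control.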

Assay [9] concerns the target Ubiquitin carboxyl-terminal hydrolase 1 (Homo sapiens) (UniProt O94782). Kind of assay: Inhibitors of USP1/UAF1: Pilot qHTS (AID 504865).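 Further: rhodamine fluorescence freed from ubiquitin-rhodamine substrate followed over time; top concentration of the series differs between compounds; on the % scale 0 is the no-effect control and ±100 the full control effect; nearly all actives have a fitted effect of over 35% in size.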 Summed up: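 Enzyme-free wells gave the negative control, while test wells held 1nM USP1/UAF1 preincubated with compound for 15 min at room temperature. Ub-Rho at 150nM final started the reaction, and fluorescence at 480/540 nm was recorded kinetically.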

The target of assay [10] is DNA dC->dU-editing enzyme APOBEC-3G (Homo sapiens) (UniProt Q9HC16). In words: qHTS for inhibitors of Vif-A3G interactions: Validation (AID 588379). Further: 0% is about no effect. Summed up: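 HeLa cells stably expressing Vif and A3G-eYFP, 700 cells/well, incubated overnight at 37 deg C, then exposed to compound overnight at 37 deg C. Inhibition of Vif-mediated degradation read as increased yellow fluorescence (Ex 488/Em 500-530) by laser-scanning cytometry.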

Assay [11] can be described thus: qHTS assay for small molecule antagonists of peroxisome proliferator-activated receptor delta signaling (AID 588535; active means well fitted inhibition curve with a large enough effect in the signal ratio, with a control signal flat, not every such curve was filed as active; the % refers to the signal ratio;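 on max response: cells co-treated with a PPAR-delta agonist as stimulator during compound exposure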). The following applies: HEK293T PPARd-UAS-bla, beta-lactamase FRET ratio, 18 h; 460 nm channel. Summed up:
(§1)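 Reporter: UAS-bla under PPAR-delta response element, HEK293T host. Medium: 2% charcoal/dextran FBS. Dosing: titration, 18 hrs, 37 C. Detection: CCF4, 2 hrs RT, 405 ex/460 and 530 em.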

Assay [12] concerns the target Peroxisome proliferator-activated receptor delta (Homo sapiens) (UniProt Q03181). The description is as above. Summed up: as §1
Assay [13] deals with Peroxisome proliferator-activated receptor gamma (Homo sapiens) (UniProt P37231). Kind of assay: qHTS assay for small molecule agonists of peroxisome proliferator-activated receptor gamma signaling (AID 588536; active means well fitted curve in the direction sought with a large enough effect in the signal ratio, with a control signal flat, not every such curve was filed as active; the % refers to the signal ratio;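 further: 0% = DMSO basal wells and 100% = rosiglitazone at 2 µM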). The essentials: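 PPAR-gamma-UAS-bla HEK293 cells in medium with 1% charcoal/dextran-treated FBS were exposed to compounds for 16 h at 37 C. Beta-lactamase activity was read with CCF4 substrate (405 nm excitation, 460/530 nm emission).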
Sequence of Peroxisome proliferator-activated receptor gamma (Homo sapiens) (P37231 whole entry, looked up): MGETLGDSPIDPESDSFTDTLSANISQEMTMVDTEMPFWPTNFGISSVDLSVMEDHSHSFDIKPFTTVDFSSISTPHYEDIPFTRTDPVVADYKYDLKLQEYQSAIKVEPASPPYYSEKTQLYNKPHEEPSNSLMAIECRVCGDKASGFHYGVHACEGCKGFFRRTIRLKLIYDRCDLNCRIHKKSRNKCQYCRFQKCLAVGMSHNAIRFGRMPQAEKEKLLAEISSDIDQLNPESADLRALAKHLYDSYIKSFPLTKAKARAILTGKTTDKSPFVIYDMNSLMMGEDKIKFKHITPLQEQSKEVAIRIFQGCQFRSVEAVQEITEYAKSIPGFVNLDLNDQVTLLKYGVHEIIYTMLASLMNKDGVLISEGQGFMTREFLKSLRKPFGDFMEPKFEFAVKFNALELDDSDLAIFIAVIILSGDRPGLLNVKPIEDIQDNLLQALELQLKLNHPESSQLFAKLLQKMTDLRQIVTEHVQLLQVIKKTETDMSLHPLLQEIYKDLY

Assay [14] shares this target. In words: qHTS assay for small molecule antagonists of peroxisome proliferator-activated receptor gamma signaling (AID 588537; active means well fitted inhibition curve with a large enough effect in the signal ratio, with a control signal flat, not every such curve was filed as active; the % refers to the signal ratio;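 further: reporter cells co-stimulated with 50 nM rosiglitazone agonist during compound treatment; % of control where 0% means no effect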). The essentials:
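We seeded GeneBLAzer HEK293 reporter cells at 3000 per well, allowed 6-6.5 h attachment at 37 C, then co-treated with test compound titrations and 50 nM rosiglitazone overnight (16 h). Inhibition was quantified from 460/530 nm emission ratios.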

The target of assay [15] is Vitamin D3 receptor (Homo sapiens) (UniProt P11473). Kind of assay: qHTS assay for small molecule antagonists of vitamin D receptor signaling (AID 588541; calls by dose curve;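 further: receptor activated by calcitriol during compound treatment; series mostly up to about 77 µM; on the % scale 0 is the no-effect control and ±100 the full control effect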). The essentials: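 VDR-UAS-bla HEK293T cells (2000/well, 2% charcoal-stripped FBS) were treated with titrated compounds plus 1-alpha,25-dihydroxyvitamin D3 (50 nM or 3 nM final) for 16 h at 37 C. CCF4 beta-lactamase fluorescence was read; Hill fits gave IC50.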
Sequence of Vitamin D3 receptor (Homo sapiens) (P11473 whole entry, looked up): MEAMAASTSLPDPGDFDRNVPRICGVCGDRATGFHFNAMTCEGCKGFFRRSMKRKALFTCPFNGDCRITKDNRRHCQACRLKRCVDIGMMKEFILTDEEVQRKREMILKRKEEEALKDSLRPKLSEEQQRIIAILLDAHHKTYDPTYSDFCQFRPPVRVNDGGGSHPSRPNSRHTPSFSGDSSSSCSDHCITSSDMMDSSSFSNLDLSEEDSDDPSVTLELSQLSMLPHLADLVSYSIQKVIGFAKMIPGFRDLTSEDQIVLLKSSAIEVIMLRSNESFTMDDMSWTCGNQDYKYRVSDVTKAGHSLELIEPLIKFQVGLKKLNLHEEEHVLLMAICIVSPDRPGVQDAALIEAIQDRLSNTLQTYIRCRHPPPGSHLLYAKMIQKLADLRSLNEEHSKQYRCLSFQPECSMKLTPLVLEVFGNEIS

Assay [16] has the same target. Kind of assay: qHTS assay for small molecule agonists of vitamin D receptor signaling (AID 588543; calls by dose curve;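 further: 0% = DMSO basal and 100% = reference agonist control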). The essentials:
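Measured: β-lactamase reporter activity (CCF4, 405 nm excitation, 460/530 nm emission) in HEK293T VDR-UAS-bla cells after 16 h compound exposure at 37 °C. Normalization against 50 nM 1α,25-dihydroxyvitamin D3 and DMSO; Hill-fit EC50.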

Assay [17] addresses Thyroid hormone receptor beta (Homo sapiens) (UniProt P10828). Kind of assay: qHTS assay for small molecule agonists of thyroid hormone receptor beta signaling (AID 588545; calls by dose curve;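 further: 0% = DMSO only and 100% = 10 nM T3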). The essentials: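 TR-UAS-bla-GripTite HEK 293 cells in medium with 2% charcoal/dextran FBS, 0.1 mM NEAA and 1 mM sodium pyruvate were treated with titrated compounds for 18 hrs at 37 C. Beta-lactamase reporter was read with CCF4 dye (ex 405, em 460/530 nm); EC50 from Hill fits.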

A short description of assay [18]: qHTS assay for small molecule antagonists of retinoid X receptor alpha signaling (AID 588546; active means well fitted inhibition curve with a large enough effect in the signal ratio, with a control signal flat, not every such curve was filed as active; the % refers to the signal ratio;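 further: cells stimulated with 9-cis-retinoic acid as agonist; on the % scale 0 is the no-effect control and ±100 the full control effect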). The following applies: HEK293T RXRa-UAS-bla, beta-lactamase ratio, antagonist mode; measured here: W530 green channel, cytotoxicity proxy. Summed up: (§2)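 Beta-lactamase reporter inhibition, read as CCF4 fluorescence ratio (ex 405, em 460/530 nm) after 2 h at RT. HEK293T UAS-bla cells, 2500/well, were stimulated with 9-cis-RA at 500 or 100 nM final alongside test compound for 18 h at 37 C.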

Assay [19] addresses Retinoic acid receptor RXR-alpha (Homo sapiens) (UniProt P19793). Described as above. The following applies: HEK293T RXRa-UAS-bla, beta-lactamase ratio, antagonist mode. Summed up: as §2
For assay [20], the target named is Thyroid hormone receptor beta (Homo sapiens) (UniProt P10828). In words: qHTS assay for small molecule antagonists of thyroid hormone receptor beta signaling (AID 588547; active means well fitted inhibition curve with a large enough effect in the signal ratio, with a control signal flat, not every such curve was filed as active; the % refers to the signal ratio). The following applies: TR-UAS-bla HEK293, beta-lactamase ratio, antagonist mode, 18 h. The essentials:
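TR-UAS-bla GripTite HEK293 cells in 2% charcoal/dextran FBS medium were preincubated 4 h at 37 C, given compound (0.59 nM to 92 uM) plus 0.4 nM T3 (final) for 18 h, then CCF4 for 2 h at RT; Hill fit gave IC50.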

Assay [21] can be described thus: qHTS assay for small molecule activators of the p53 signaling pathway (AID 651743; active means well fitted activation curve with a large enough effect in the signal ratio, not every such curve was filed as active; the % refers to the signal ratio; further: series mostly up to about 92 µM; % of control where 0% means no effect). The following applies: HCT-116 p53RE-bla, beta-lactamase FRET ratio, 16 h; stronger effect = higher value. Summed up:
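Cell-based beta-lactamase reporter (p53 response elements, HCT-116 background). After a 5-hour preincubation, cells received compound for 16 hours at 37 C; substrate development ran 2 hours at room temperature.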

A short description of assay [22]: qHTS assay for environmental chemicals that activate the Aryl hydrocarbon Receptor (AhR) signaling pathway (AID 651777). Further: % of control where 0% means no effect; nearly all actives have a fitted effect of over 15% in size. The following applies: 1A2-DRE human hepatoma cells, luciferase, 24 h; stronger effect = higher value. Summed up:
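Following a 24 hr incubation with test chemicals at 37 C and 5% CO2, 1A2-DRE human hepatoma cells received One-Glo reagent; after 30 min at room temperature, luciferase output reflected CYP1A2 induction via AhR.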

The target in assay [23] is Peroxisome proliferator-activated receptor alpha (Homo sapiens) (UniProt Q07869). Kind of assay: qHTS assay for small molecule agonists of the peroxisome proliferator-activated receptor alpha (PPARalpha) signaling pathway (AID 651778). Further: % of control where 0% means no effect. As to conditions: PathHunter PPARalpha complementation, chemiluminescence, 6 h; stronger effect = higher value. Summed up:
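Cells plated at 2,000/well and held overnight at 37 C, 5% CO2, then compound added by pin tool for 6 hr; after PathHunter detection reagent and 60 min at room temperature, chemiluminescence from enzyme complementation was read.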

Assay [24] in a line: qHTS assay for small molecule agonists of the antioxidant response element (ARE) signaling pathway measured by Nrf2-dependant transcriptional activity - cell viability counter screen (AID 720653; active means well fitted curve in the direction sought with a large enough effect in the repeat runs; an effect the other way counts as inactive or inconclusive; further: on the % scale 0 is the no-effect control and ±100 the full control effect). The following applies: ARE-bla HepG2 viability, CellTiter-Glo ATP luminescence, 16 h; max response: stronger effect = lower value. The essentials: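 ARE-bla HepG2 cells (2,000/well) rested 5 hrs at 37C/5% CO2, then exposed to compounds in DMSO for 16 hrs. Viability was read in the same wells as intracellular ATP by luminescence, 30 min at room temperature after reagent addition.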

Assay [25] can be described thus: qHTS assay for cell viability of HEK293 cells (AID 743288). Further: on the % scale 0 is the no-effect control and ±100 the full control effect; nearly all actives have a fitted effect of over 50% in size. The following applies: ATP luminescence (CellTiter-Glo), 18 h; max response: stronger effect = lower value. The essentials: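 Luminescent ATP quantitation served as the viability read-out. Cells (parental HEK293, 2,000/well) received compounds after at least 5 h at 37 C and were exposed for 18 h before a 30 min room-temperature reagent step.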

Assay [26] is described as follows: qHTS assay for cell viability of the p53RE-bla HCT-116 cell line (AID 743292). Further: on the % scale 0 is the no-effect control and ±100 the full control effect; nearly all actives have a fitted effect of over 55% in size. The essentials:
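After plating at 4,000 cells per well and a 5 h rest at 37 C, HCT-116 cells carrying p53RE-bla received test chemicals in DMSO. Sixteen hours later at 37 C, CellTiter-Glo was added and luminescence recorded following 30 min at room temperature.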

Assay [27] deals with Rap guanine nucleotide exchange factor 3 (Homo sapiens) (UniProt O95398). Kind of assay: Confirmatory qHTS for agonist of cAMP-regulated guanine nucleotide exchange factor 3 (EPAC1) (AID 1645881).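 Further: EPAC1 catalysed release of BODIPY-GDP from Rap1B seen as fluorescence loss; 100% = effect of cAMP agonist control; nearly all actives have a fitted effect of over 75% in size.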
Sequence of Rap guanine nucleotide exchange factor 3 (Homo sapiens) (O95398 whole entry, looked up): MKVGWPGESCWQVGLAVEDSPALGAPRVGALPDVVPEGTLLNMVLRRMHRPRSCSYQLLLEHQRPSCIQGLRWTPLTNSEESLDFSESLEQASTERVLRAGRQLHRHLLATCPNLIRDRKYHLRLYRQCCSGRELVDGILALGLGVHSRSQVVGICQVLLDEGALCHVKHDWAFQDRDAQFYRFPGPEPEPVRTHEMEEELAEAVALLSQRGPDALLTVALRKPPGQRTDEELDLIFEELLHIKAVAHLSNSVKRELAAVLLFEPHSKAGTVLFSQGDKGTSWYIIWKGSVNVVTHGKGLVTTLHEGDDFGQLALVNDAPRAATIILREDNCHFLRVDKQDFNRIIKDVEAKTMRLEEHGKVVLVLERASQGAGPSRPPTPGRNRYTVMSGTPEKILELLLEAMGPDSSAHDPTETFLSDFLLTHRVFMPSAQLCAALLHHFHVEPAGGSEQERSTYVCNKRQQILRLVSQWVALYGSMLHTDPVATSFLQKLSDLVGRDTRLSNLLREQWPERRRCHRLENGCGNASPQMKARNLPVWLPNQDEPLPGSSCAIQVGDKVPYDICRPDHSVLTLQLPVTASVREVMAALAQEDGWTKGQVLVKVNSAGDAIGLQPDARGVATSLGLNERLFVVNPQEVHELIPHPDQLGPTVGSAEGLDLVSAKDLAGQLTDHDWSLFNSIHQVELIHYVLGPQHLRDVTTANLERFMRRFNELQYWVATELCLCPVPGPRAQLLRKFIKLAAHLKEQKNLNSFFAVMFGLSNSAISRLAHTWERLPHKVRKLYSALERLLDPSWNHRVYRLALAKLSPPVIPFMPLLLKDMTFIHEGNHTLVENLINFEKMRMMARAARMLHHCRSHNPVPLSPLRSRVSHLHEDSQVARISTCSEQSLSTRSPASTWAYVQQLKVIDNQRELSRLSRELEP
The target of assay [28] is Rap guanine nucleotide exchange factor 4 (Homo sapiens) (UniProt Q8WZA2). In words: Confirmatory qHTS for agonist of cAMP-regulated guanine nucleotide exchange factor 4 (EPAC2) (AID 1645884).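 Further: nucleotide exchange releases bodipy-GDP from Rap1 and this lowers its fluorescence; on the % scale 0 is the no-effect control and ±100 the full control effect; nearly all actives have a fitted effect of over 65% in size.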
Sequence of Rap guanine nucleotide exchange factor 4 (Homo sapiens) (Q8WZA2 whole entry, looked up): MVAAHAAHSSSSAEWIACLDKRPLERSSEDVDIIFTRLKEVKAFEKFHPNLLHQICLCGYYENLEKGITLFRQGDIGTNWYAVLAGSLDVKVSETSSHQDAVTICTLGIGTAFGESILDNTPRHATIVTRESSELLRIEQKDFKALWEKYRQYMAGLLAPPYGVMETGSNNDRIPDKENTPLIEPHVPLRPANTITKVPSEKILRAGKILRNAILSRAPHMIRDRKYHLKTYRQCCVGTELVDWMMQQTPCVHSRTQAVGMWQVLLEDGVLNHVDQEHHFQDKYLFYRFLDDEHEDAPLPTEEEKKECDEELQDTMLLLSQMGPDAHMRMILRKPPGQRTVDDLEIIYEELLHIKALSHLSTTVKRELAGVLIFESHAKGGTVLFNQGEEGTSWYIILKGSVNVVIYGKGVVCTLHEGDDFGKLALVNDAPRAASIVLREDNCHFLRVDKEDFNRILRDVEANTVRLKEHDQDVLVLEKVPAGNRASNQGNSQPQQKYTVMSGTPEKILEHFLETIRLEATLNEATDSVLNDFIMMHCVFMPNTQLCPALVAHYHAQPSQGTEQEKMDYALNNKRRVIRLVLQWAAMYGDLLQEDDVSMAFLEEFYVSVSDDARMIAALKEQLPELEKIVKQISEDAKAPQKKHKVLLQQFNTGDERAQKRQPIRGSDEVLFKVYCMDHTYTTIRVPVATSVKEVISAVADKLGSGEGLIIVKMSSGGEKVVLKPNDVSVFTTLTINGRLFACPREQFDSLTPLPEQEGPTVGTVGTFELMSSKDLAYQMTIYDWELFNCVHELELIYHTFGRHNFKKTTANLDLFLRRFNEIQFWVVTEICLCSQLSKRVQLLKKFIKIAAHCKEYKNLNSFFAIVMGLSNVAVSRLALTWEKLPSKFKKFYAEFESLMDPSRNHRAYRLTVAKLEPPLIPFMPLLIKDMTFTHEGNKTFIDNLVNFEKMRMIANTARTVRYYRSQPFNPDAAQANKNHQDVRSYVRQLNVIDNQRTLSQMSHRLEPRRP
The target is the same in assay [29]. Kind of assay: Confirmatory qHTS for antagonist of cAMP-regulated guanine nucleotide exchange factor 4 (EPAC2) (AID 1645885). Further: potency means the concentration at half of the fitted maximal effect; nearly all actives have a fitted effect of over 25% in size.
The target in assay [30] is Nuclear receptor subfamily 1 group I member 2 (Rattus norvegicus) (UniProt Q9R1A7). Kind of assay: qHTS assay for small molecule activators of the rat pregnane X receptor (rPXR) signaling pathway (AID 651751; call rule not given here; further: 0% is about no effect). As to conditions: rPXR reporter cells, luciferase (One-Glo), 24 h.
Assay [31] can be described thus: qHTS assay for small molecule activators of the human pregnane X receptor (PXR) signaling pathway (AID 720659; call rule not given here; further: 0% is about no effect).

Sequence of Cytochrome P450 3A4 (Homo sapiens) (P08684 whole entry, looked up): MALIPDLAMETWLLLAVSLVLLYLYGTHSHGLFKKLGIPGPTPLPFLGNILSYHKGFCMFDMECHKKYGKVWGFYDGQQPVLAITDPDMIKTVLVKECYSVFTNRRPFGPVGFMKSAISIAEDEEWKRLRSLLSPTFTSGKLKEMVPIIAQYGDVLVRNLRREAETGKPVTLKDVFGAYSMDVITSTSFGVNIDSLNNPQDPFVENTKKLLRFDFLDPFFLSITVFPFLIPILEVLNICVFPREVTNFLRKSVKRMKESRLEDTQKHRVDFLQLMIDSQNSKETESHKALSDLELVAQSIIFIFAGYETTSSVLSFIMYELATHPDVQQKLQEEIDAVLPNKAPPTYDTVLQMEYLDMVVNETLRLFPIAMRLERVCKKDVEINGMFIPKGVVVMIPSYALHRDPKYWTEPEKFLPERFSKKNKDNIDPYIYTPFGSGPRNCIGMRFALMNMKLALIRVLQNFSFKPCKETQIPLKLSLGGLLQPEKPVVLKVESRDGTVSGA
Sequence of Thyroid hormone receptor beta (Homo sapiens) (P10828 whole entry, looked up): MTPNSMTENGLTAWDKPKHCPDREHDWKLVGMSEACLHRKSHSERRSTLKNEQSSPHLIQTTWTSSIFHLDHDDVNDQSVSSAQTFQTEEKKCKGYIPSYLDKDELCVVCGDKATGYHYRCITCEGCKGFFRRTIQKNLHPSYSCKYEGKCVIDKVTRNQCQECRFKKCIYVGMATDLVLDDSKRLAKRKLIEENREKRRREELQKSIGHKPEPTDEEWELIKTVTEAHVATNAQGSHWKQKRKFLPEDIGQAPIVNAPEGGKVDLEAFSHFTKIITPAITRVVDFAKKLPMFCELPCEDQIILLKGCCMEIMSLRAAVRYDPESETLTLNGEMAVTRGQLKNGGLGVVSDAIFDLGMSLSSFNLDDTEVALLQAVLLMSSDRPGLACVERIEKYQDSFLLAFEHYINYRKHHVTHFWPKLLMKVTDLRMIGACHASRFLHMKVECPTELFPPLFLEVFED
Sequence of Peroxisome proliferator-activated receptor alpha (Homo sapiens) (Q07869 whole entry, looked up): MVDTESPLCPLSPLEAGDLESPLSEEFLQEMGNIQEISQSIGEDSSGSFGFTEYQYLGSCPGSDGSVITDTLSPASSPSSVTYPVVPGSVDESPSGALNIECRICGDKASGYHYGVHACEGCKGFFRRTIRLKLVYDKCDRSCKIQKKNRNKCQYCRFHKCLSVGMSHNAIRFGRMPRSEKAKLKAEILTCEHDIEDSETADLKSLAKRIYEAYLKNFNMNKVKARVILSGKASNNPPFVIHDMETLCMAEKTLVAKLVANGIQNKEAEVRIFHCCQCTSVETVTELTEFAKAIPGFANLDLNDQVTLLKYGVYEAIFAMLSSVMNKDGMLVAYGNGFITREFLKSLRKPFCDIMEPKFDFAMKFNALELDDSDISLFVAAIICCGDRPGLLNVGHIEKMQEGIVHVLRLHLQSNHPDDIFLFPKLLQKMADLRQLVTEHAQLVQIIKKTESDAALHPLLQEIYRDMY
Sequence of Peroxisome proliferator-activated receptor delta (Homo sapiens) (Q03181 whole entry, looked up): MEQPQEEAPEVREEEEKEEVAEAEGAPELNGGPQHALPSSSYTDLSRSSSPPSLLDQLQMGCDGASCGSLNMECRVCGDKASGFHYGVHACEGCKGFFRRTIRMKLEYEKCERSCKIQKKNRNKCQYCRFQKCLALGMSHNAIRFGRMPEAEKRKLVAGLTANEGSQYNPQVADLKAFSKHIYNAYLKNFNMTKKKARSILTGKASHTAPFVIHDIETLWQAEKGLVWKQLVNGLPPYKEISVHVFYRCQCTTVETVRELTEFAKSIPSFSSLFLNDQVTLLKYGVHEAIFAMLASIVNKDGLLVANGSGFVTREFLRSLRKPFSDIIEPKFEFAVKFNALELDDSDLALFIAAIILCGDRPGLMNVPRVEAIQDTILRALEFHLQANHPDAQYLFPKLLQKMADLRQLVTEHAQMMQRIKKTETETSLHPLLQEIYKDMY

On to `N#CC(=C(/N)Sc1ccccc1N)/C(C#N)=C(\N)Sc1ccccc1N`, for which the Potency result in assay [1] and in assay [2] was “inactive” in each case. For the same compound, in assay [3], the compound was classed as inactive. In [4], the Potency is 5.15 µM (active).
Take `CC(C)=CCC/C(C)=C/CC/C(C)=C/CO`: the Potency entry in assay [5], in assay [6], in [9], in assay [10], in [15] and in assay [26] was “inactive” each time. Further, the Potency entry in assay [1] and in assay [2] was “inactive” throughout. In addition, the outcome in [7], in assay [8], in assay [12], in assay [13], in [14] and in assay [16] was inactive. Besides, the call in assay [17], in assay [27], in assay [28] and in assay [31] was inactive. In addition, the max response is -3.54% in assay [11]; -7.11% in assay [18]; 5.64% (inactive) in assay [19]; 2.41% (inactive) in assay [23]; -6.95% (inactive) in assay [24]; -6.29% (inactive) in [25]. In addition, the max response in assay [30] was -1.6% (inactive). The activity change % (negative = inhibition) in assay [20] was 1.19% (inactive). Moreover, the figures for the activation in assay [21] and in assay [22] were 1.11% (inactive) and 1.51% (inactive), respectively. Further, the Potency in assay [29] is 31.2 µM (active).
